From PubChem BioAssay AID1159580 (chemical genetic matrix, 2015)
Values joined by “and” are separate entries in the source; they are usually repeats but may differ in a detail not shown here. Equal values may be shown once. The campaign covered roughly 5,500 compounds. About 2,000 (36%) were called active. Not shown: some 18% with an inconclusive outcome. Cut-off read from the data, not from the text of the source: active = normalized growth mostly below about 0.91 (no sharp cut-off); inconclusive = no clear call, values can overlap the other calls; inactive = mostly above about 0.92. Some of the results follow.

Assay: chemical genetic growth profiling, strain panel (AID 1159580);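 note: tested at 20 µM; growth read once vehicle control cultures reached saturation at 30 °C; 1 = growth at the plate median or of vehicle wells; lower values mean less growth of the strain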
Settings: S. cerevisiae deletion strains, growth OD

Measured: normalized growth

CCC(=O)OC1[C@@H]2CC3=C4CC(=O)O[C@@H](c5ccoc5)[C@]4(C)CCC3[C@@](C)(C2=O)[C@@H](CC(=O)OC)C1(C)C (stereo partly specified)
inactive: locus YAL021C, strain ccr4, stronger effect = lower value 1.03 | locus YAL026C, strain drs2, stronger effect = lower value 0.973 | locus YAL030W, strain snc1, stronger effect = lower value 0.998 | locus YBL061C, strain skt5, stronger effect = lower value 0.992 | locus YBR009C, strain hhf1, stronger effect = lower value 0.992 | locus YBR021W, strain FUR4, stronger effect = lower value 1.01 | locus YBR023C, strain chs3, stronger effect = lower value 0.995 | locus YBR171W, strain sec66, stronger effect = lower value 0.983 | locus YBR229C, strain ROT2, stronger effect = lower value 1 | locus YBR231C, strain swc5, stronger effect = lower value 0.989 | locus YBR279W, strain paf1, stronger effect = lower value 0.999 | locus YCL011C, strain gbp2, stronger effect = lower value 1.01 | locus YCL016C, strain dcc1, stronger effect = lower value 1.01 | locus YCL029C, strain bik1, stronger effect = lower value 1.02 | locus YCL061C, strain MRC1, stronger effect = lower value 0.998 | locus YCL069W, strain vba3, stronger effect = lower value 0.995 | locus YCR088W, strain abp1, stronger effect = lower value 0.996 | locus YDL005C, strain med2, stronger effect = lower value 0.978 | locus YDL035C, strain GPR1, stronger effect = lower value 1 | locus YDL040C, strain nat1, stronger effect = lower value 0.976 | locus YDL074C, strain BRE1, stronger effect = lower value 1.01 | locus YDL101C, strain DUN1, stronger effect = lower value 1 | locus YDL185W, strain tfp1, stronger effect = lower value 1.02 | locus YDL192W, strain arf1, stronger effect = lower value 1.01 | locus YDR001C, strain nth1, stronger effect = lower value 0.992 | locus YDR069C, strain doa4, stronger effect = lower value 0.982 | locus YDR101C, strain arx1, stronger effect = lower value 1.02 | locus YDR137W, strain rgp1, stronger effect = lower value 0.901 | locus YDR159W, strain sac3, stronger effect = lower value 0.991 | locus YDR162C, strain NBP2, stronger effect = lower value 0.999 | locus YDR195W, strain ref2 0.984 | locus YDR297W, strain sur2, stronger effect = lower value 0.994 | locus YDR318W, strain mcm21, stronger effect = lower value 1.01 | locus YDR334W, strain swr1, stronger effect = lower value 0.982 | locus YDR335W, strain msn5, stronger effect = lower value 0.996 | locus YDR388W, stronger effect = lower value 1.01 | locus YDR392W, strain spt3, stronger effect = lower value 0.837 | locus YDR502C, strain sam2, stronger effect = lower value 1.02 | locus YEL003W, strain gim4, stronger effect = lower value 0.989 | locus YEL037C, strain rad23, stronger effect = lower value 0.984 | locus YEL061C, strain CIN8 (second series), stronger effect = lower value 0.986 | locus YEL061C, strain CIN8, stronger effect = lower value 0.992 | locus YER015W, strain faa2, stronger effect = lower value 1 | locus YER016W, strain bim1, stronger effect = lower value 0.991 | locus YER110C, stronger effect = lower value 1.02 | locus YER111C, strain swi4, stronger effect = lower value 0.977 | locus YER155C, strain BEM2 (second series), stronger effect = lower value 1 | locus YER155C, strain BEM2, stronger effect = lower value 0.998 | locus YER167W, strain BCK2, stronger effect = lower value 0.994 | locus YFR010W, strain ubp6, stronger effect = lower value 0.984 | locus YGL078C, strain dbp3, stronger effect = lower value 1 | locus YGL086W, strain mad1, stronger effect = lower value 1 | locus YGL167C, strain pmr1, stronger effect = lower value 0.989 | locus YGL173C, strain kem1, stronger effect = lower value 0.979 | locus YGL227W, strain vid30, stronger effect = lower value 0.988 | locus YGL240W, strain doc1, stronger effect = lower value 0.99 | locus YGL248W, strain PDE1, stronger effect = lower value 1 | locus YGL253W, strain hxk2, stronger effect = lower value 0.954 | locus YGR135W, strain pre9, stronger effect = lower value 1.02 | locus YGR252W, strain gcn5, stronger effect = lower value 1.05 | locus YHR013C, strain ard1, stronger effect = lower value 0.966 | locus YHR027C, strain rpn1, stronger effect = lower value 0.988 | locus YHR030C, strain SLT2, stronger effect = lower value 1 and 0.969 | locus YHR079C, strain IRE1 (second series), stronger effect = lower value 1.01 | locus YHR079C, strain IRE1, stronger effect = lower value 0.987 | locus YHR094C, strain hxt1, stronger effect = lower value 1.01 | locus YHR129C, strain ARP1, stronger effect = lower value 1 | locus YHR142W, strain chs7, stronger effect = lower value 1.01 | locus YHR200W, strain rpn10, stronger effect = lower value 1.02 | locus YIL066C, strain RNR3, stronger effect = lower value 0.999 | locus YIL073C, strain SPO22, stronger effect = lower value 1.05 | locus YIL125W, strain kgd1, stronger effect = lower value 1.01 | locus YIR030C, strain dcg1, stronger effect = lower value 1.01 | locus YJL092W, strain hpr5, stronger effect = lower value 0.995 | locus YJL095W, strain BCK1 (second series), stronger effect = lower value 0.995 | locus YJL095W, strain BCK1, stronger effect = lower value 0.992 and 0.999 | locus YJL115W, strain asf1, stronger effect = lower value 0.989 | locus YJL129C, strain trk1, stronger effect = lower value 0.974 | locus YJL134W, strain LCB3, stronger effect = lower value 0.998 | locus YJL154C, strain vps35, stronger effect = lower value 0.996 | locus YJL164C, strain tpk1, stronger effect = lower value 1.01 | locus YJL166W, strain qcr8, stronger effect = lower value 1 | locus YJL168C, strain set2, stronger effect = lower value 1 | locus YJL187C, strain SWE1 (second series), stronger effect = lower value 1.01 | locus YJL187C, strain SWE1, stronger effect = lower value 0.998 | locus YJR043C, strain POL32, stronger effect = lower value 1.02
